The supplement of paper PMC9950053
Counter-ions that a name gives are not always drawn.

Each compound was assayed on Danio rerio larvae (5 dpf) (assay: excitability (activity period 17 minus period 16, 1-s interval sound) minus DMSO control (percentage points); higher = more acoustic excitability than DMSO larvae). Conditions: 10 µM; exposure time: 3 h pre-incubation + 3 h imaging.
Experimental: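 Wild-type 5 dpf zebrafish larvae (n=48 per drug, 96-well plates, 28.5 °C) were exposed to Tocris FDA-approved library compounds at 10 µM (0.1% DMSO) for 3 h before and 3 h during imaging. Images were taken every 6 s during visual (moving coloured lines) and acoustic stimuli, and larvae were tracked with the DeepLabCut-based Z-LaP Tracker. Each behavioural measure is the treated-group mean minus the DMSO vehicle control mean (n=844), in percentage points. This mapping covers compounds with 4-character plate codes.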

Compound | excitability
CCN(Cc1ccncc1)C(=O)C(CO)c1ccccc1 (stereo not given) [Tropicamide] | -2.02
CCCN(CCc1cccs1)[C@H]1CCc2c(O)cccc2C1 [Rotigotine hydrochloride] | 13.6
CCCCC(=O)N(Cc1ccc(-c2ccccc2-c2nnn[nH]2)cc1)[C@H](C(=O)O)C(C)C [Valsartan] | -1.67
CNC(=O)c1ccccc1Sc1ccc2c(/C=C/c3ccccn3)n[nH]c2c1 [Axitinib] | 1.48
C[C@H]1C[C@@H]2[C@H]([C@@H](O)C[C@@]3(C)[C@H]2CC[C@]3(O)C(=O)CO)[C@@]2(C)C=CC(=O)C=C12 [Methylprednisolone] | 1.52
NC(=O)c1ncn([C@@H]2O[C@H](CO)[C@@H](O)[C@H]2O)n1 [Ribavirin] | 3.28
CC1=Nc2ccc(Cl)cc2S(=O)(=O)N1 [Diazoxide] | 3.88
COc1cccc2c1C(=O)c1c(O)c3c(c(O)c1C2=O)C[C@@](O)(C(=O)CO)C[C@@H]3O[C@H]1C[C@H](N)[C@H](O)[C@H](C)O1 [Doxorubicin hydrochloride] | 15.5
COCCCOc1cc(C[C@@H](C[C@H](N)[C@@H](O)C[C@H](C(=O)NCC(C)(C)C(N)=O)C(C)C)C(C)C)ccc1OC [Aliskiren hemifumarate] | 12.7
O=c1[nH]c(=O)n([C@H]2C[C@H](O)[C@@H](CO)O2)cc1C(F)(F)F [Trifluorothymidine] | 4.38
Nc1ncn([C@H]2C[C@H](O)[C@@H](CO)O2)c(=O)n1 [Decitabine] | 8.23
COc1ccc(C[C@@H](C)NC[C@H](O)c2ccc(O)c(NC=O)c2)cc1 [Arformoterol tartrate] | 4.62
CCOC(=O)[C@H](CCc1ccccc1)N[C@@H](C)C(=O)N1[C@H](C(=O)O)C[C@@H]2CCC[C@@H]21 [Ramipril] | 6.38
COC(=O)C1=C(C)NC(C)=C(C(=O)OC(C)C)C1c1cccc2nonc12 (stereo not given) [Isradipine] | 15.3
C/C(O)=C(\C#N)C(=O)Nc1ccc(C(F)(F)F)cc1 [Teriflunomide] | 9.34
CN1CC2c3ccccc3Oc3ccc(Cl)cc3C2C1 (stereo not given) [Asenapine maleate] | 14.2
CCOC(=O)C1=C(COCCN)NC(C)=C(C(=O)OC)C1c1ccccc1Cl (stereo not given) [Amlodipine besylate] | 1.82
O=C(O)c1cc(/N=N/c2ccc(S(=O)(=O)Nc3ccccn3)cc2)ccc1O [Sulfasalazine] | 0.715
C#C[C@]1(O)CC[C@H]2[C@@H]3CCC4=CC(=O)CC[C@@H]4[C@H]3CC[C@@]21CC [Levonorgestrel] | 3.64
O=C(c1ccc(OCCN2CCCCC2)cc1)c1c(-c2ccc(O)cc2)sc2cc(O)ccc12 [Raloxifene hydrochloride] | 9.77

Compound | excitability
Nc1cc(N2CCCCC2)nc(N)[n+]1[O-] [Minoxidil] | 0.502
NS(=O)(=O)c1cc(C(=O)O)c(NCc2ccco2)cc1Cl [Furosemide] | -1.6
CC(C)N(CCCCOCC(=O)NS(C)(=O)=O)c1cnc(-c2ccccc2)c(-c2ccccc2)n1 [Selexipag] | 5.98
C[C@H](Cc1cc2c(c(C(N)=O)c1)N(CCCO)CC2)NCCOc1ccccc1OCC(F)(F)F [Silodosin] | 22.6
CC(c1cc2ccccc2s1)N(O)C(N)=O (stereo not given) [Zileuton] | 6.27
Cc1ccc(-c2cc(C(F)(F)F)nn2-c2ccc(S(N)(=O)=O)cc2)cc1 [Celecoxib] | 4.91
CCCc1nc(C(C)(C)O)c(C(=O)O)n1Cc1ccc(-c2ccccc2-c2nnn[nH]2)cc1 [Olmesartan] | 0.0977
CCOC(=O)[C@H](CCc1ccccc1)N[C@H]1CCc2ccccc2N(CC(=O)O)C1=O [Benazepril hydrochloride] | 0.927
Clc1ccccc1C(c1ccccc1)(c1ccccc1)n1ccnc1 [Clotrimazole] | 11.3
C=CC(=O)N1CCC[C@@H](n2nc(-c3ccc(Oc4ccccc4)cc3)c3c(N)ncnc32)C1 [Ibrutinib] | -1.71
CC[C@H](C)C(=O)O[C@H]1C[C@@H](C)C=C2C=C[C@H](C)[C@H](CC[C@@H]3C[C@@H](O)CC(=O)O3)[C@H]21 [Lovastatin] | 15
CC(C)[C@H]1CC[C@H](C(=O)N[C@H](Cc2ccccc2)C(=O)O)CC1 [Nateglinide] | 2.5
N#Cc1ccc(C(c2ccc(C#N)cc2)n2cncn2)cc1 [Letrozole] | 0.318
CCC(=O)O[C@]1(C(=O)SCF)[C@H](C)C[C@H]2[C@@H]3C[C@H](F)C4=CC(=O)C=C[C@]4(C)[C@@]3(F)[C@@H](O)C[C@@]21C [Fluticasone propionate] | 3.16
CC(=O)S[C@@H]1CC2=CC(=O)CC[C@]2(C)[C@H]2CC[C@@]3(C)[C@@H](CC[C@@]34CCC(=O)O4)[C@H]12 [Spironolactone] | 3.91
Nc1nc(F)nc2c1ncn2[C@@H]1O[C@H](CO)[C@@H](O)[C@@H]1O [Fludarabine] | 1.97
CCC(C)(C)C(=O)O[C@H]1C[C@@H](C)C=C2C=C[C@H](C)[C@H](CC[C@@H]3C[C@@H](O)CC(=O)O3)[C@H]21 [Simvastatin] | 10.2
CCCCC1=NC2(CCCC2)C(=O)N1Cc1ccc(-c2ccccc2-c2nnn[nH]2)cc1 [Irbesartan] | -0.258
CN1CCC[C@@H]1Cc1c[nH]c2ccc(CCS(=O)(=O)c3ccccc3)cc12 [Eletriptan hydrobromide] | 6.84
CCCCCOC(=O)Nc1nc(=O)n([C@@H]2O[C@H](C)[C@@H](O)[C@H]2O)cc1F [Capecitabine] | 6.07
